# PubChem BioAssay AID588405 (Sanford-Burnham Center for Chemical Genomics, 2011)
# Several values for one entry are separate records, joined by “and”; a condition that tells them apart may be missing. Equal values may be shown once. In all, about 360,000 compounds went through this assay and about 6,200 (1.7%) were called active. Only a selection was taken, and actives are over-represented in it overall. A number with no mark means an inactive call.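 Rule for the calls: active = inhibition of at least 50% at 20 µM; inactive = the rest.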
# Assay: Peg3 promoter-driven luciferase inhibitors, primary screen, cell-based, HeLa, luciferase luminescence (AID 588405)
# Details: HeLa PEG-Prom luciferase reporter, overnight, at 20 µM, hits give high values
row,Compound,inhibition
1,O=C1NC(=O)N(c2ccc(F)cc2)C(=O)/C1=C/c1ccc2c(c1)CCCN2Cc1ccccc1,12.7%
2,CC(=O)c1ccc(OC(NC(=O)Cc2ccccc2)C(Cl)(Cl)Cl)cc1 (centres undefined),-5.19%
3,CCOc1ccc(-c2cc(C)[n+](CCN(CC)CC)c(-c3ccc(OCC)cc3)c2)cc1,53.3% (active)
4,CC(=CCOc1ccc2ccc(=O)oc2c1)C1=CC(=O)C(C)(C)O1,62.4% (active)
5,CCN1CCN(c2ccc([N+](=O)[O-])cc2C#N)CC1,13.3%
6,CC1C(=O)OC2CCN3CC=C(COC(=O)C(C)(O)C1(C)O)C23 (centres undefined),-0.84%
7,CN(C)c1nc(N(C)C)nc(N(C#N)CCCl)n1,-5.34%
8,C[C@H]1CN([C@@H](C)CO)C(=O)CCCn2nncc2CO[C@H]1CN(C)C(=O)Oc1cccc2ccccc12,9.28%
9,CC1C2Cn3c(nc4ccccc43)C1N(C)O2 (centres undefined),-2.57%
10,COc1ccc(N=Cc2c(O)n(C)c(=O)[nH]c2=O)cc1,-20.6%
11,CN(C)CC1Oc2ccccc2OC1(O)c1ccccc1 (centres undefined),103% (active)
12,CCOC(=O)c1c(C)c(C(=O)N2CCC3(CC2)OCCO3)c(C)n1CC,13.1%
13,CC(=O)OC1C2(CC3N4C(=O)C5(CO)SSC4(CC31O)C(=O)N5C)OC(C)C(C)(C)C2=O (centres undefined),99.3% (active)
14,Cc1cc2ccccn2c1C(C[N+](=O)[O-])c1c(F)cccc1Cl (centres undefined),38.7%
15,CCc1cccc2c(C#N)cn(CC(=O)N3CCOCC3)c12,16.4%
16,COP(=O)(OC)C(NC(=O)c1ccc(C)cc1)C(Cl)(Cl)Cl (centres undefined),-13.6%
17,CC1(C)Cc2c(C#N)c(N3CCNCC3)nc(-c3ccco3)c2CS1,78.3% (active)
18,COC(=O)C1=C(c2ccc(F)cc2OCc2ccccc2)C[C@@H]2CC[C@H]1N2C(=O)NCc1ccc(C(C)(C)C)cc1,14.9%
19,CCCCCn1c(=O)c(C(=O)NCc2ccccn2)c(O)c2ccccc21,15.5%
20,CC(=O)Nc1ccccc1C(=O)OCC(=O)c1cccc2ccccc12,-26.1%

row,Compound,inhibition
1,Nc1ccc([N+](=O)[O-])cc1,-3.82%
2,Cc1cc(-c2ccc(N)c(C)c2)ccc1N,-45.4%
3,COc1cc(OC)cc(C2(C#N)CCN(C)CC2)c1,16.1%
4,O=C(O)CCn1cc(C=C2C(=O)NC(=S)NC2=O)c(-c2cccc(Br)c2)n1,-1.73%
5,COC(=O)C1=C(c2ccc3ccccc3c2)C[C@@H]2CC[C@H]1N2C(=O)NCCO,-5.4%
6,Cc1cc(OCc2cc(C(=O)O)oc2C)c2c3c(c(=O)oc2c1)CCCC3,0.36%
7,CCCOC(=O)C1C2c3ccccc3C(c3ccccc32)C1C(=O)O (centres undefined),12.7%
8,CC(C)N(CC#CCC1(O)c2ccccc2-c2ccccc21)C(C)C,-15.7%
9,O=C(OCCN1CCOCC1)C1(c2ccccc2)CCCC1,6.31%
10,CCOc1ccc(CN(CCCl)CCCl)cc1C(=O)OC,21.9%
11,CN(C)C(=O)Oc1cc(OC(=O)N(C)C)cc(C(O)CNC(C)(C)C)c1 (centres undefined),4.25% and -0.27%
12,OC1/C(=C/c2ccc(C(F)(F)F)cc2)N2CCC1CC2 (centres undefined),-51.4%
13,CCN1C(=O)NC(=O)C2(CCCC2)C1=O,-7.97%
14,CNCC(O)c1cc(F)c(OCc2ccccc2)c(OCc2ccccc2)c1F (centres undefined),100% (active)
15,CC(CC(C#N)(c1ccccc1)c1ccccc1)N1CCCCC1 (centres undefined),-0.65%
16,CC(Cc1ccccc1)NCCC(c1ccccc1)c1ccccc1 (centres undefined),69.5% (active)
17,COc1cccc(C(c2nnnn2-c2ccc3c(c2)OCCO3)N2CCC3(CC2)C(=O)NCN3c2ccccc2)c1OC (centres undefined),45.9%
18,O=C(NC(=S)N1C[C@H]2C[C@H](C1)c1cccc(=O)n1C2)c1ccc(F)cc1,10.8%
19,COc1ccc(NC(=O)N2Cc3ccccc3-n3nncc3C2)cc1,7.2%
20,CN1CCN(Cc2ccccc2C(F)(F)F)CC1,-6.7%

row,Compound,inhibition
1,C[C@]12CC[C@H](O)C[C@H]1CC[C@@H]1C2CC[C@]2(C)[C@@H](C3=CC(=O)OC3)[C@@H](O)C[C@]12O (some centres undefined),112% (active)
2,CCCCCCCCCCCCn1ccc(=N)cc1,72.5% (active)
3,CC12CCC(O)CC1CCC1C2CCC2(C)C(C(=O)CC(O)C(F)(F)F)CCC12 (centres undefined),-18.9%
4,O=C1NC(=O)N(CCc2ccc(F)cc2)C(=O)/C1=C/C=C/c1ccccc1,90.6% (active)
5,N#CC1=C(N)Oc2c(c(=O)oc3ccccc23)C1c1ccccc1OC(=O)c1cccs1 (centres undefined),19.6%
6,C=CCn1c(O)c(/C=N/N2CCOCC2)c(=O)[nH]c1=S,-0.23%
7,CC1=C2C(=O)C3C(CC=C4CC(OC5OC(O)C(O)C(O)C5CO)CCC43C)C2CCC12OC1CC(C)CNC1C2C (centres undefined),-7.24%
8,O=c1[nH]c2ccccc2n1C1CCN(C(c2ccnc3ccccc23)c2nnnn2Cc2ccccc2)CC1 (centres undefined),60.1% (active)
9,COC(=O)C1=C(c2ccc(Cl)c(C(F)(F)F)c2)C[C@@H]2CC[C@H]1N2C(=O)NC1CC1,-0.39%
10,COC(=O)[C@@H]1C(OC(=O)c2ccccc2)CC2CCC1N2C (some centres undefined),-10.5%
11,CCN(CC)C(=O)c1ccc(NC(=O)c2cc(-n3cnnc3)ccc2Cl)cc1,5.1%
12,CCN1CCN(Cc2cc(OC)c3c(c2)OCO3)CC1,14.7%
13,COC1C(O)C(C)OC(OC2CCC3(C=O)C(CCC4C3CCC3(C)C(C5=CC(=O)OC5)CCC43O)C2)C1O (centres undefined),105% (active)
14,Cc1ccc(Cn2nnnc2CN2CCC(n3nnc4ccccc43)CC2)cc1,16.7%
15,O=[N+]([O-])c1ccc(C2C3C(c4ccccc4)=NC4(CCCCC4)N32)cc1 (centres undefined),23.4%
16,COc1ccccc1N=C1SCCCN1C,4.44%
17,CCN1c2nc3c(C)cccn3c(=O)c2CC2(C(=O)N(C)C(=O)N(C)C2=O)C1C (centres undefined),4.11%
18,CN1CCC(N(C)Cc2cccnc2)CC1,-0.72%
19,CC(C)n1c(=O)c(C=Nc2ccc(Br)cc2)c(O)n(Cc2ccco2)c1=O,8.27%
